Test results taken from PubChem BioAssay (NCATS).
Calls of active or inactive are those of the source. The call rests on the fitted dose curve; in most records, active means well fitted activation curve with a large enough effect; inconclusive means small, poorly fitted or top-dose-only effect; inactive means flat fitted curve, though single readings scatter.

Assay: Confirmation and Secondary Assay for Modulators of Hemoglobin Beta Chain Splicing at IVS2 705 locus (AID 930)
Conditions: HeLa EGFP-705 splicing reporter, GFP fluorescence, 48 h; series mostly up to 46.1 µM
Description: NIH Chemical Genomics Center [NCGC] NIH Molecular Libraries Screening Centers Network [MLSCN] MLSCN Grant: 1 X01 MH080684-01 PI Name: Dr. Ryszard Kole NCGC Assay Overview: Modulation of Alternative Splicing as Therapy Abnormal splicing is associated with a number of diseases, including cancer and genetic diseases such as cystic fibrosis, muscular dystrophy and beta-thalassemia. Alteration of disease associated splicing patterns provides a promising target for treatment. […] Mutations in the second intron of the b-globin gene at positions 654 or 705 are clinically relevant and cause mis-splicing which results in an out of frame gene product. […] EGFP-705 HeLa Cells as screen system. HeLa cell lines were stably transfected with a construct in which the EGFP (enhanced green fluorescent protein) cDNA was interrupted by the second intron of the beta-globin gene (IVS2-705). The ISV2 intron contains mutations which cause mis-splicing of EGFP and premature termination of EGFP which results in a nonfluorescent protein product. […] Expression of the transgene was driven by the CMV promoter. We concluded that a low molecular weight compound, which restored correct splicing of intron 2 would also generate functional EGFP protein, resulting in a fluorescent signal. Thus, the HeLa cells that express the EGFP-705 construct can be used for validation of splice site specificity of compounds identified in primary screening of the ISV2 654 construct.
NCGC Assay Protocol Summary: Confirmatory Screening. Freshly thawed HeLa EGFP-705 cells were seeded in 5 ul of optimem media (Invitrogen) containing 2 % fetal calf serum (Hyclone) and 1x penicillin/streptomycin (Invitrogen) at a concentration of 500 cells per well in 1536-well plates. Cells were incubated overnight at 37C in 5% CO2. The next day, cells were treated with DMSO, 500 nM antisense ISV2 654 PNA control oligo, or library compound and allowed to grow at 37C in 5% CO2 for 2 days. The PNA oligo blocked the mutation site in the intron and allowed proper (wild type) splicing to occur, resulting in full length EGFP expression and also allowed for optimization of the assay parameters. Plates were read in the Acumen Explorer (TTP Labtech) using 488 nm laser excitation and 500-520 nm emission PMT filter in a 1 x 8 uM capture mode. Fluorescnet objects ranging in size from 5 to 250 uM were measured and the total peak GFP intensity for each well was used for data analysis. Keywords: Thalassemia, beta-thalassemia, beta-globin, EGFP, ISV2 654, ISV2 705, SSO, PNA, antisense, splicing, MLSMR, MLSCN, NIH Roadmap, qHTS, NCGC

Structure (SMILES) | outcome
O=C(NC(=O)c1c(F)cccc1F)Nc1cc(Cl)c(OC(F)(F)C(F)C(F)(F)F)cc1Cl (stereo not drawn) | inactive
Clc1ccc(C(OCCN2CCCCC2)c2ccccc2)cc1 (stereo not drawn) | inactive
CN(C)C(=S)SSC(=S)N(C)C | inactive
CN(C)C(=O)Oc1cc(OC(=O)N(C)C)cc(C(O)CNC(C)(C)C)c1 (stereo not drawn) | inactive
COc1ccc(C(=O)N2CCCC2=O)cc1 | inactive
COC(=O)C1=CCCN(C)C1 | inactive
Cc1ccc(N=CN(C)C=Nc2ccc(C)cc2C)c(C)c1 | inactive
CCNc1nc(Cl)nc(NCC)n1 | inactive
c1ccc2nc(N3CCNCC3)ccc2c1 | inactive
Clc1ccc(CSC(Cn2ccnc2)c2ccc(Cl)cc2Cl)cc1 (stereo not drawn) | inactive
Clc1ccc(CO/N=C(\Cn2ccnc2)c2ccc(Cl)cc2Cl)c(Cl)c1 | inactive
CCCCCCCCC(=O)NCc1ccc(O)c(OC)c1 | inactive
CC[n+]1c(-c2ccccc2)c2cc(N)ccc2c2ccc(N)cc21 | inactive
CC(C)[N+](C)(CCC(C(N)=O)(c1ccccc1)c1ccccc1)C(C)C | inactive
N#Cc1nn(-c2c(Cl)cc(C(F)(F)F)cc2Cl)c(N)c1S(=O)C(F)(F)F (stereo not drawn) | inactive
CCCCCCCCCCCCCCCC[n+]1ccccc1 | inactive
CCCC(C)C1(CC)C(=O)N=C(S)NC1=O (stereo not drawn) | inactive
NC(=O)CN1CCCC1=O | inactive
